The panel holds about 79,000 compounds, 15% with a hit somewhere; the sample as a whole holds those more often. Rule as the data show it: active = growth inhibition above about 70%; inactive = the rest.
How the values were obtained:
[1] = NCI Yeast Anticancer Drug Screen. Data for the rad50 strain (AID 155);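 also: 0% = growth of vehicle-only cultures of the same strain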; conditions: S. cerevisiae rad50 strain growth inhibition; at 50.0 µM; stronger effect = higher value
In short: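 A DNA repair-deficient yeast mutant serves as the test organism; compound-induced growth inhibition is calculated against vehicle-treated cells.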

[2] = NCI Yeast Anticancer Drug Screen. Data for the mec2-1 strain (AID 157); conditions: S. cerevisiae mec2-1 strain, at 50.0 µM, stronger effect = higher value
In short: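 Cells of the genetically defined mec2-1 yeast strain are incubated with test compound. Inhibition of growth is calculated against vehicle-treated controls.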

[3] = NCI Yeast Anticancer Drug Screen. Data for the sgs1 mgt1 strain (AID 161);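 also: 0% = growth of cultures given vehicle only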; conditions: S. cerevisiae sgs1 mgt1 strain, at 50.0 µM, stronger effect = higher value
In short: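 Genetically altered yeast, compound exposure, growth inhibition relative to vehicle.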

[4] = NCI Yeast Anticancer Drug Screen. Data for the cln2 rad14 strain (AID 165);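 also: 0% = growth equal to vehicle treated cultures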; conditions: S. cerevisiae cln2 rad14 strain, at 50.0 µM, stronger effect = higher value
In short: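 The screen exposed genetically defined yeast (cln2 rad14) to test compounds and scored growth inhibition relative to vehicle-treated controls.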

[5] = NCI Yeast Anticancer Drug Screen. Data for the bub3 strain (AID 167); conditions: S. cerevisiae bub3 mutant strain, at 50.0 µM, stronger effect = higher value
In short: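 Inhibition values come from growth of compound-treated mutant yeast normalised to vehicle-treated controls.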

[6] = NCI Yeast Anticancer Drug Screen. Data for the mlh1 rad18 strain (AID 175); conditions: S. cerevisiae mlh1 rad18 strain growth inhibition; at 50.0 µM; stronger effect = higher value
In short: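 Compound-treated yeast growth, normalised to vehicle controls. Strain bears defined DNA repair mutations.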

Measured: growth inhibition

Cc1ccc(Oc2ccc(C(=O)c3cccc(C(=O)c4ccc(Oc5ccc(C)cc5)cc4)n3)cc2)cc1
inactive: [1] -18.6% | [2] 2.05% | [3] -38.2% | [4] -28.2% | [5] -15.3% | [6] -24.9%

O=C1CCCCCCCC(=O)Nc2ccc3nc4ccccc4c(c3c2)SCCCCCCCCCCCCSc2c3ccccc3nc3ccc(cc23)N1
inactive: [1] -9.85% | [2] -6.5% | [3] -20.9% | [4] -9.15% | [5] -3.2% | [6] -10.3%

COc1ccc(CNc2cnc3cc(N)ccc3n2)cc1OC
inactive: [1] -12.3% | [2] -34.5% | [3] -37.5% | [4] 3.15% | [5] -19.3% | [6] -16.4%

COc1ccc(C(C)=O)c(O)c1
inactive: [1] -10.4% | [2] -15.2% | [3] -10.2% | [4] -3.7% | [5] 3.2% | [6] 5.2%

CCOC(=O)c1ccccc1O
inactive: [1] -17.8% | [2] -5.8% | [3] -8.6% | [4] -38.4% | [5] -12.4% | [6] 9.5%

CC1c2c(Cl)nc3ccccc3c2Oc2c1c(Cl)nc1ccccc21
inactive: [1] 7.05% | [2] 5.1% | [3] -6.05% | [4] 18.3% | [5] 5.1% | [6] 22.1%

CCC1(O)c2ccccc2CCC1C (stereo unspecified)
inactive: [1] 12.8% | [2] -15.8% | [3] -15.3% | [4] -29.9% | [5] -33.1% | [6] -19.9%

CC(C)(C)OC[C@H](O)CC#N
inactive: [1] -8.2% | [2] -61.4% | [3] -36.1% | [4] -20.4% | [5] -30.8% | [6] -26.4%

CCOC(=O)c1c(O)csc1N
inactive: [1] 7.85% | [2] 5.45% | [3] 3.8% | [4] -16.9% | [5] -20.6% | [6] 10.7%

CCOC(=O)CC[C@H](NC(=O)c1nc[nH]c1[N+](=O)[O-])C(=O)OCC
inactive: [1] -17.8% | [2] -36% | [3] -44.4% | [4] 8.9% | [5] -7.35% | [6] -34.4%

CC(CCc1ccccc1)NC1=NCCO1 (stereo unspecified)
inactive: [1] -9.6% | [2] -12.2% | [3] -16.4% | [4] -23.6% | [5] -1.2% | [6] 2.7%

O=S(=O)(c1ccc(NC(=S)N2CCOCC2)cc1)N1CCCCC1
inactive: [1] -3.45% | [2] 1.1% | [3] -10.1% | [4] 1.6% | [5] -5.95% | [6] 8.65%

O=C(NNC1CCN(Cc2ccccc2)CC1)c1ccccc1
inactive: [1] 12.5% | [2] -18% | [3] 5.35% | [4] 16.9% | [5] 2.5% | [6] 13.4%

CN(C)c1nc2ccc(Cl)cc2c(=O)[nH]1
inactive: [1] 6.25% | [2] 4.55% | [3] -14% | [4] 3.55% | [5] -17.9% | [6] 3.9%

NC(=O)c1cc([N+](=O)[O-])cnc1Sc1ncccn1
inactive: [1] 40.8% | [2] 14.9% | [3] 21.7% | [4] 18.2% | [5] 29.9% | [6] 44.6%

COC1=CC(=O)C(C2OC(=O)C(Cl)=C2Cl)=CC1=O (stereo unspecified)
inactive: [1] 8.1% | [2] 7.3% | [3] -2.45% | [4] -11.4% | [5] 16.6% | [6] 13.2%

C=C1CCC2[C@@H](CCC3[C@]2(C)CCC[C@]3(C)C(=O)OC)[C@@H]1CC=O (stereo partly specified)
inactive: [1] 11.4% | [2] 10.2% | [3] 9.25% | [4] 23.4% | [5] 9.5% | [6] 14.8%

Cc1nc(Cl)c(Cl)c(Cl)n1
inactive: [1] 5% | [2] -7.9% | [3] -0.6% | [4] 5.55% | [5] -4% | [6] -5.2%

CCCCOC(=O)NC(=O)c1cc2ccc(N(CC)CC)cc2oc1=O
inactive: [1] -10.5% | [2] 3.5% | [3] 8.7% | [4] 3.4% | [5] 5.4% | [6] 4.2%

COC1OC(=O)c2ccccc21 (stereo unspecified)
inactive: [1] 12.2% | [2] -16.2% | [3] -2.1% | [4] -0.7% | [5] -2.45% | [6] 12.8%

CCOC(=O)c1c(C)c2c(n1C)CCC(C#N)C2=O (stereo unspecified)
inactive: [1] 9.3% | [2] 10.4% | [3] 9.8% | [4] 21.1% | [5] 9.05% | [6] 17.5%

CNc1ccn(C2OC(CO)C(O)C2SC(C)(C)C)c(=O)n1 (stereo unspecified)
inactive: [1] 6.15% | [2] 0.25% | [3] 13.7% | [4] 9.1% | [5] 0.45% | [6] 28.6%

COc1c(NC(=O)Nc2ccc(F)c([N+](=O)[O-])c2)cccc1[N+](=O)[O-]
inactive: [1] 7.85% | [2] 22.1% | [3] 10% | [4] 2.8% | [5] 20.1% | [6] 27.8%

Cc1cc(C)nc(NS(=O)(=O)c2ccc(NC(=O)c3cccc4c(Nc5ccc(S(=O)(=O)N=C(N)N)cc5)c5ccc(Cl)cc5nc34)cc2)n1
inactive: [1] 16.4% | [2] 23.3% | [3] 27.2% | [4] 24.4% | [5] 13% | [6] 32.8%

COc1ccc([N+](=O)[O-])c2c1CONC2c1c(CO)cnc(C)c1O (stereo unspecified)
inactive: [1] 35.1% | [2] -12.2% | [3] 27.2% | [4] -22.4% | [5] 5.3% | [6] -2.7%

O=C(c1ccc(Cl)c(Cl)c1)C(CS(=O)(=O)O)CS(=O)(=O)O (tested in a mixture with another compound)
inactive: [1] -1.55% | [2] 0.4% | [3] -0.8% | [4] -4.45% | [5] -4.8% | [6] 12.3%

COC(=O)[C@H]1O[C@H]1c1cccc[n+]1[O-]
inactive: [1] 10.1% | [2] -2.4% | [3] 3.9% | [4] -24.6% | [5] 9.3% | [6] -0.9%

CC(C)(C)N/N=C(\C(=O)Nc1cccc(Cl)c1)C1C(=O)Nc2ccccc2S1=O (stereo unspecified)
inactive: [1] -31.1% | [2] -43.8% | [3] -24.6% | [4] 10.7% | [5] -11.2% | [6] 8.75%

CN(C)CCN1CCc2c([nH]c3ccccc23)C1c1cccnc1 (stereo unspecified)
inactive: [1] -55.6% | [2] -24.8% | [3] -4.2% | [4] 6.25% | [5] -18.2% | [6] -38.2%

O=C(Nc1ccc([N+](=O)[O-])cc1)OCc1ccccc1
inactive: [1] -14.1% | [2] -0.05% | [3] -9.35% | [4] 0.7% | [5] 1.7% | [6] -16%

c1ccc(C(NC2=NCCO2)C2CC2)cc1 (stereo unspecified)
inactive: [1] -12.8% | [2] -18.4% | [3] -9.1% | [4] 23.3% | [5] -9.55% | [6] -54.9%

Clc1ccc(C2N(Cc3ccccc3)CCC3CCCCN32)cc1Cl (stereo unspecified)
inactive: [1] -10.1% | [2] -21.6% | [3] 13.7% | [4] 26.1% | [5] -10.1% | [6] -1.4%

O=S1c2ccccc2N=C(c2ccc3ccccc3c2)CC1C1=CC=CCC1 (stereo unspecified)
inactive: [1] -27.4% | [2] -33.1% | [3] -3.1% | [4] -2.65% | [5] 3.85% | [6] -11.8%

C=CCN1C(=O)CC2[C@@H]3CCc4cc(O)ccc4C3CC[C@]2(C)C1=O (stereo partly specified)
inactive: [1] -0.65% | [2] -12.7% | [3] -7.6% | [4] 22.8% | [5] 8% | [6] 1.25%

CCCCNS(=O)(=O)c1cc(C(=O)O)cc(C(=O)O)c1
inactive: [1] 2.55% | [2] -7% | [3] 4.25% | [4] -33.9% | [5] 2.75% | [6] -1.7%

COC(=O)/C(=N\N)C(C(=O)C(=O)Nc1nc(=S)[nH][nH]1)c1nc2ccc([N+](=O)[O-])cc2[nH]c1=O (stereo unspecified)
inactive: [1] 2.3% | [2] -7.65% | [3] 10.1% | [4] 11.7% | [5] 29% | [6] 22.6%

CCc1cc(O)c([N+](=O)[O-])cc1[N+](=O)[O-]
inactive: [1] -15.7% | [2] -3.95% | [3] 21.1% | [4] -34.8% | [5] -17.2% | [6] -7.95%

C(=N\N1CCN(/N=C/c2ccc(OCc3ccccc3)cc2)CC1)/c1ccc(OCc2ccccc2)cc1
inactive: [1] -12.6% | [2] -3.95% | [3] 7.65% | [4] -19.4% | [5] 0.2% | [6] -16.8%

Oc1c(Cl)cccc1CN1CCOCC1
inactive: [1] 26.1% | [2] 6.15% | [3] 30.5% | [4] 25.1% | [5] -9.35% | [6] 33%

NC1c2c(Cl)sc(Cl)c2C(=O)C1O (stereo unspecified)
inactive: [1] -0.8% | [2] 15.2% | [3] -10.2% | [4] -3.6% | [5] 4% | [6] -40.4%

CC[O-].Cc1ccc2cccc([O-])c2n1.Cc1ccc2cccc([O-])c2n1.Cc1ccc2cccc([O-])c2n1.[Ti+4]
inactive: [1] -18.1% | [2] -5.75% | [3] -1.5% | [4] 20% | [5] -1.25% | [6] 4.3%
